Assay results reported in PubChem BioAssay (EPA / NIEHS).
Inconclusive results are not listed. Active and inactive are the calls of the source. How the source made its calls, unless noted: active means hit-call score of the fitted dose curve at least 0.9, where 1 is the maximum; inactive means score below 0.9.

Tests used:
[1] = target: Estrogen-related receptor gamma (Homo sapiens) (UniProt P62508); assay: ATG_ERRg_TRANS: Attagene TRANS-FACTORIAL HepG2 Assay for human Estrogen-Related Receptor gamma (ERRg) (AID 2282977; active means hit-call score of the fitted dose curve at least 0.9, where 1 is the maximum;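 further: hits increase reporter signal over DMSO so potencies reflect activators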); conditions: HepG2 Attagene TRANS reporter, ERRg transactivation
Method in brief: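 HepG2 cells transiently transfected with multiplexed GAL4-UAS reporter units driven by chimeric NR-Gal4 proteins; 24 h exposure. Reporter mRNA quantified by RT-PCR, fluorescent labelling, HpaI digestion and capillary electrophoresis; gain of signal vs DMSO.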

[2] = target: Glucocorticoid receptor (Homo sapiens) (UniProt P04150); assay: ATG_GR_TRANS: Attagene TRANS-FACTORIAL HepG2 Assay for human Glucocorticoid Receptor (GR) (AID 2282978; active means hit-call score of the fitted dose curve at least 0.9, where 1 is the maximum;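 further: activators score as hits since higher reporter transcript over DMSO is fitted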); conditions: HepG2 Attagene TRANS GR reporter, mRNA transcription
Method in brief: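 HepG2 cells transiently transfected with GAL4-UAS reporter units and exogenous GR-Gal4 chimera, dosed 24 h. Reporter mRNA by RT-PCR, FAM labeling, HpaI digest and capillary electrophoresis; gain-of-signal fit versus DMSO.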

[3] = target: Oxysterols receptor LXR-alpha (Homo sapiens) (UniProt Q13133); assay: ATG_LXRa_TRANS: Attagene TRANS-FACTORIAL HepG2 Assay for human Liver X Receptor alpha (LXRa) (AID 2282980; active means hit-call score of the fitted dose curve at least 0.9, where 1 is the maximum); conditions: HepG2 Attagene TRANS reporter, LXRa transactivation
Method in brief: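 HepG2 cells were transiently transfected with multiplexed reporter units driven by chimeric LXRa–GAL4 fusion proteins, then dosed for 24 h. Reporter mRNA was quantified by RT-PCR, fluorescent labelling and capillary electrophoresis; gain of signal fitted against DMSO baseline.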

[4] = target: Oxysterols receptor LXR-beta (Homo sapiens) (UniProt P55055); assay: ATG_LXRb_TRANS: Attagene TRANS-FACTORIAL HepG2 Assay for human Liver X Receptor beta (LXRb) (AID 2282981; active means hit-call score of the fitted dose curve at least 0.9, where 1 is the maximum); conditions: HepG2 Attagene TRANS GAL4-LXRb reporter, mRNA
Method in brief: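 In this TRANS format, exogenous chimeric NR-Gal4 protein activity, not endogenous factors, drives reporter expression in transfected human HepG2 cells. Exposure lasted 24 h; reporter mRNA was read by fluorescent capillary electrophoresis.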

[5] = target: Hepatocyte nuclear factor 4-alpha (Homo sapiens) (UniProt P41235); assay: ATG_HNF4a_TRANS: Attagene TRANS-FACTORIAL HepG2 Assay for human Hepatocyte Nuclear Factor 4 alpha (HNF4a) (AID 2282982; active means hit-call score of the fitted dose curve at least 0.9, where 1 is the maximum); conditions: HepG2 HNF4a transactivation reporter, mRNA readout
Method in brief: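 Cells used were human HepG2, transiently carrying GAL4-UAS reporter units read out against exogenous NR-GAL4 chimeras. Reporter transcript levels after 24 h dosing were quantified by fluorescent RT-PCR and capillary electrophoresis.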

[6] = ATG_M_06_TRANS: Attagene TRANS-FACTORIAL HepG2 Assay for M06 Transcription Factor (Internal Marker) (AID 2282983; active means hit-call score of the fitted dose curve at least 0.9, where 1 is the maximum); conditions: HepG2 Attagene TRANS M06 internal marker reporter
Method in brief: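 HepG2 cells transiently transfected with multiplexed GAL4-UAS reporter transcription units; after 24 h compound exposure, reporter mRNA measured by RT-PCR, FAM-labelled primer extension, HpaI digestion and capillary electrophoresis. Gain-of-signal fitted versus DMSO baseline; background control readout.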

[7] = ATG_M_32_TRANS: Attagene TRANS-FACTORIAL HepG2 Assay for M32 Transcription Factor (Internal Marker) (AID 2282984; active means hit-call score of the fitted dose curve at least 0.9, where 1 is the maximum); conditions: HepG2 Attagene TRANS M32 internal marker reporter
Method in brief: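 Human hepatoma HepG2, transient MRTU transfection, 24 h treatment. RNA → RT-PCR → fluorescent primer extension → HpaI digest (2 h, 37 C) → CE. Positive-direction fit vs DMSO.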

[8] = target: Nuclear receptor subfamily 4 group A member 2 (Homo sapiens) (UniProt P43354); assay: ATG_NURR1_TRANS: Attagene TRANS-FACTORIAL HepG2 Assay for human Nuclear Receptor Related Protein 1 (NURR1) (AID 2282985; active means hit-call score of the fitted dose curve at least 0.9, where 1 is the maximum); conditions: HepG2 Attagene TRANS reporter, mRNA readout
Method in brief: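 After 24 h chemical dosing, total RNA from transiently transfected HepG2 cells was reverse-transcribed and reporter cDNA PCR-amplified, FAM-labelled and analysed by capillary electrophoresis. Activity fitted in positive direction, DMSO as negative control.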

[9] = target: Transcriptional activator Myb (Homo sapiens) (UniProt P10242); assay: ATG_Myb_CIS: Attagene CIS-FACTORIAL HepG2 Assay for human Myeloblastosis (Myb) Proto-Oncogene Transcription Factor (AID 2282986); conditions: HepG2 Attagene CIS-FACTORIAL Myb reporter transcription; actives raise or lower the signal
Method in brief: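 Transiently transfected HepG2 cells carrying a multiplexed cis-promoter reporter set report endogenous Myb activity after 24 h compound exposure. Reporter mRNA is read by RT-PCR with capillary electrophoresis of fluorescent products, fitted bidirectionally against DMSO.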

[10] = target: Nuclear respiratory factor 1 (Homo sapiens) (UniProt Q16656); assay: ATG_NRF1_CIS: Attagene CIS-FACTORIAL HepG2 Assay for human Nuclear Respiratory Factor 1 (NRF1) Orphan Gene (AID 2282987); conditions: HepG2 NRF1 cis-element reporter, Attagene multiplex; actives raise or lower the signal
Method in brief: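 HepG2 cells transiently transfected with multiple cis-regulated reporter units, exposed 24 h. Reporter mRNAs measured by RT-PCR, fluorescent labelling, HpaI digestion and capillary electrophoresis; bidirectional fitting against DMSO.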

[11] = ATG_NFI_CIS: Attagene CIS-FACTORIAL HepG2 Assay for human Nuclear Factor I (NFI) (AID 2282989); conditions: HepG2 cis-regulatory reporter, NFI response element transcription; actives raise or lower the signal
Method in brief: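 Transfected HepG2 liver cells, exposed 24 h, supplied total RNA for oligo(dT) reverse transcription and reporter-specific PCR. Labelled, HpaI-cut fragments were sized by capillary electrophoresis; DMSO set the baseline for bidirectional fitting.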

[12] = target: Myc proto-oncogene protein (Homo sapiens) (UniProt P01106); assay: ATG_Myc_CIS: Attagene CIS-FACTORIAL HepG2 Assay for human Myelocytomatosis (Myc) Proto-Oncogene Transcription Factor (AID 2282990); conditions: HepG2, Attagene cis-reporter transcription factor activity; actives raise or lower the signal
Method in brief: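 DMSO-normalised, bidirectionally fitted reporter mRNA signal. HepG2 cells transfected with cis reporter constructs, treated 24 h; transcripts detected by RT-PCR, 6-FAM primer extension and CE.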

[13] = ATG_NF_kB_CIS: Attagene CIS-FACTORIAL HepG2 Assay for human Nuclear Factor Kappa B (NF-kB) (AID 2282991); conditions: HepG2 Attagene cis-factorial NF-kB reporter mRNA; actives raise or lower the signal
Method in brief: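 HepG2 cells transfected with cis-promoter-driven reporter units, so endogenous transcription factor activity is measured. Reporter mRNA quantified 24 h after dosing by RT-PCR and capillary electrophoresis, with bidirectional fitting against DMSO.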

[14] = ATG_NRF2_ARE_CIS: Attagene CIS-FACTORIAL HepG2 Assay for human Nuclear Factor Erythroid 2 Related Factor 2 (NFR2) response to Antioxidant Response Elements (ARE) (AID 2282992); conditions: HepG2 Attagene ARE/NRF2 reporter, transcription factor activity; actives raise or lower the signal;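 on AC50: reporter mRNA level measured by RT-PCR and capillary electrophoresis fluorescence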
Method in brief: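 HepG2 cells transiently transfected with multiplexed cis-element reporter constructs, 24 h after chemical dosing; reporter mRNA quantified by RT-PCR, fluorescent primer extension, HpaI digestion and capillary electrophoresis. Bidirectional fit relative to DMSO.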

[15] = ATG_Oct_MLP_CIS: Attagene CIS-FACTORIAL HepG2 Assay for human Octamer-Binding Transcription Factor (Oct) (AID 2282993); conditions: HepG2 Attagene cis-factorial Oct reporter, mRNA; actives raise or lower the signal
Method in brief: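 Using HepG2 cells bearing transfected cis-reporter constructs, mRNA induction was read after 24 h by fluorescent RT-PCR and capillary electrophoresis, with DMSO defining baseline for gain- or loss-of-signal fits.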

[16] = BSK_3C_TissueFactor: BioMAP Diversity Plus: 3C Assay for Tissue Factor Biomarker Activity (AID 2282997); conditions: BioMAP 3C HUVEC, tissue factor biomarker readout; actives raise or lower the signal
Method in brief: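 Primary human umbilical vein endothelial cells in the 3C system were exposed to test chemical for 24 h, then Tissue Factor measured by ELISA. Activity was fitted bidirectionally against DMSO as negative control and baseline.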

[17] = BSK_3C_uPAR: BioMAP Diversity Plus: 3C Assay for Urokinase-type plasminogen activator receptor (uPAR) Biomarker Activity (AID 2282998); conditions: BioMAP 3C HUVEC, uPAR biomarker ELISA; actives raise or lower the signal
Method in brief: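 In this endothelial cell-based assay, human umbilical vein primary cells were treated with chemicals and harvested at 24 h. uPAR was quantified using ELISA, with gains or losses fitted relative to DMSO controls.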

[18] = target: Bile acid receptor (Homo sapiens) (UniProt Q96RI1); assay: ATG_FXR_TRANS: Attagene TRANS-FACTORIAL HepG2 Assay for Farnesoid X Receptor (FXR) (AID 2282979; active means hit-call score of the fitted dose curve at least 0.9, where 1 is the maximum;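 further: hits raise reporter mRNA above DMSO so AC50 marks FXR activation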); conditions: HepG2 Attagene TRANS FXR-GAL4 reporter transcription
Method in brief: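 HepG2 cells transiently transfected with reporter constructs in which a chimeric FXR-GAL4 protein drives a GAL4-UAS reporter; 24 h compound exposure. Reporter mRNA measured by RT-PCR, FAM labelling, HpaI digestion and capillary electrophoresis; gain-of-signal versus DMSO.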

[19] = target: Cellular tumor antigen p53 (Homo sapiens) (UniProt P04637); assay: ATG_p53_CIS: Attagene CIS-FACTORIAL HepG2 Assay for human p53 Transcription Factor (AID 2282994); conditions: HepG2 p53 cis-element reporter, Attagene mRNA; actives raise or lower the signal
Method in brief: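 HepG2 cells transiently transfected with cis-regulated multiple reporter transcription units, dosed 24 h. Reporter mRNA measured by RT-PCR, 6-FAM primer extension, HpaI digestion and capillary electrophoresis; bidirectional fit relative to DMSO.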

[20] = ATG_GAL4_TRANS: Attagene TRANS-FACTORIAL HepG2 Assay for GAL4 (Internal Marker) (AID 2282976; active means hit-call score of the fitted dose curve at least 0.9, where 1 is the maximum); conditions: HepG2 Attagene TRANS GAL4 internal marker reporter
Method in brief: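 HepG2 cells transiently transfected with multiplexed GAL4-UAS reporter constructs were dosed for 24 h. Reporter mRNA was measured by RT-PCR, 6-FAM primer extension, HpaI digestion and capillary electrophoresis, and gain of signal was fitted relative to DMSO.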

Measured: AC50

Sequence of Myc proto-oncogene protein (Homo sapiens) (P01106 whole entry, looked up): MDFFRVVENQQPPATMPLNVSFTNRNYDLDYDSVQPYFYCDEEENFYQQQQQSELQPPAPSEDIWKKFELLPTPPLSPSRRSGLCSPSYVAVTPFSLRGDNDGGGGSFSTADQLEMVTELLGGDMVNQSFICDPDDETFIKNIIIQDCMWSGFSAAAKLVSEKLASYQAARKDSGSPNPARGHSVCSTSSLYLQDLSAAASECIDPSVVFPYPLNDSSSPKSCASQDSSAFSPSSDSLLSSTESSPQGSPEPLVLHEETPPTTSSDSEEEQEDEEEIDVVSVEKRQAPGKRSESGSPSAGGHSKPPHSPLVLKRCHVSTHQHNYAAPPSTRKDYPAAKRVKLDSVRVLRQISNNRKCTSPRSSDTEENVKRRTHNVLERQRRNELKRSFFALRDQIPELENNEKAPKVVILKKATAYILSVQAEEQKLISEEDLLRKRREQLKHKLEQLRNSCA
Sequence of Oxysterols receptor LXR-beta (Homo sapiens) (P55055 whole entry, looked up, the tested form may be a part): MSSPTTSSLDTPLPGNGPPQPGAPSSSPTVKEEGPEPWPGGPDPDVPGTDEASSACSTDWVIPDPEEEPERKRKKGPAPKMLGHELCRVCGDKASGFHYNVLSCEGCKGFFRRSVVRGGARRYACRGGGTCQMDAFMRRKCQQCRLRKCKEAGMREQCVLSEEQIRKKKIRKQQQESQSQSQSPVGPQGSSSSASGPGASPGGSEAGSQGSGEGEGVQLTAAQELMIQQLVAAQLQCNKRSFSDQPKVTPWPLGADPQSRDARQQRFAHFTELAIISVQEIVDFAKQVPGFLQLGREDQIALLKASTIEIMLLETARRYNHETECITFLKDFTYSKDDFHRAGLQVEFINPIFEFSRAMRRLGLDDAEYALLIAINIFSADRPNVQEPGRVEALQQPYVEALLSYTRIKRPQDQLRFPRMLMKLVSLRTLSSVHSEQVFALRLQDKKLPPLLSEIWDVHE
Sequence of Nuclear respiratory factor 1 (Homo sapiens) (Q16656 whole entry, looked up): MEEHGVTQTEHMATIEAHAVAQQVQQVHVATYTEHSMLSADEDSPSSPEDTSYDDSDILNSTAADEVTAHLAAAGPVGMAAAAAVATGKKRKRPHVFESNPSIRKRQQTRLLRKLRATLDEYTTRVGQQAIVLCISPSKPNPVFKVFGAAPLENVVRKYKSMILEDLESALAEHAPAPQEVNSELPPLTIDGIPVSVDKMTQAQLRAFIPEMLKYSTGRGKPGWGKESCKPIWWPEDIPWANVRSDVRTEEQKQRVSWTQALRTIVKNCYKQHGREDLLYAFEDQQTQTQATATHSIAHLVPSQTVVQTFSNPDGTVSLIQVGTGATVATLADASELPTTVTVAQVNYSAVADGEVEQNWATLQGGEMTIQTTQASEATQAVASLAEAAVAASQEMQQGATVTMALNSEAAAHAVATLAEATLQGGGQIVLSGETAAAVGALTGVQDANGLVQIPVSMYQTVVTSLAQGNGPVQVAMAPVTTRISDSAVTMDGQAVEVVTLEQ
Sequence of Transcriptional activator Myb (Homo sapiens) (P10242 whole entry, looked up): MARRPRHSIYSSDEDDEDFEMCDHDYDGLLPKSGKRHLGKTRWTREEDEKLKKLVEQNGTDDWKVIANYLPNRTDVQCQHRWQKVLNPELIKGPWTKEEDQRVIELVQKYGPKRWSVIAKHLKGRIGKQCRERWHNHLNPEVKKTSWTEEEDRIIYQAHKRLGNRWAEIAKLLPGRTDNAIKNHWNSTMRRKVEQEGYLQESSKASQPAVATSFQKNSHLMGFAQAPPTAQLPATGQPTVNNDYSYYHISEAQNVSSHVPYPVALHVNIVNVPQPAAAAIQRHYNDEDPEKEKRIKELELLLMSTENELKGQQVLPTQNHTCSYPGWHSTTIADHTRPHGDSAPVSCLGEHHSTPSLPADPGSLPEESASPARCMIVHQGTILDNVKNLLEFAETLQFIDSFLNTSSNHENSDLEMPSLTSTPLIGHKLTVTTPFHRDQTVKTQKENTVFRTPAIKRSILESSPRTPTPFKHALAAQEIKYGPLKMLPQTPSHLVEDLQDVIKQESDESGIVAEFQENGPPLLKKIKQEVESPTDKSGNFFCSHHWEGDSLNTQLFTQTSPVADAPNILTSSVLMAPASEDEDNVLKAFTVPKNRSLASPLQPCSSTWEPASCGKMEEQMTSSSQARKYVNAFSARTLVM
Sequence of Nuclear receptor subfamily 4 group A member 2 (Homo sapiens) (P43354 whole entry, looked up): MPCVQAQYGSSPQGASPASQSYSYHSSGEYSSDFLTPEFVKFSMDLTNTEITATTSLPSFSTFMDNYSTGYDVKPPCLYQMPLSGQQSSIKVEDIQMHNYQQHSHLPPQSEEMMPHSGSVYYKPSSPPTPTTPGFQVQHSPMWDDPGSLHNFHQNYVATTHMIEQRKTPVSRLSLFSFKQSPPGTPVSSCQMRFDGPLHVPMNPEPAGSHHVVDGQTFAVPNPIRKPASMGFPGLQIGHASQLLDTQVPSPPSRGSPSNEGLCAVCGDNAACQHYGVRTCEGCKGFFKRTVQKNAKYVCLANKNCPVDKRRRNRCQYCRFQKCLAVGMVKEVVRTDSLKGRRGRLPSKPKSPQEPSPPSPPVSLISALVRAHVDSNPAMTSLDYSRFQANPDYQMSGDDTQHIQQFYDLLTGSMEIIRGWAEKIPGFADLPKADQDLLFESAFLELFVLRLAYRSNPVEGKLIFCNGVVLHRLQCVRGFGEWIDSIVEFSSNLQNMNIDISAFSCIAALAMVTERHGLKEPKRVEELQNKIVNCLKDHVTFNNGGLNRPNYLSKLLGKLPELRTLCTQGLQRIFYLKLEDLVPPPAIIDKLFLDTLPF
Sequence of Glucocorticoid receptor (Homo sapiens) (P04150 whole entry, looked up, the tested form may be a part): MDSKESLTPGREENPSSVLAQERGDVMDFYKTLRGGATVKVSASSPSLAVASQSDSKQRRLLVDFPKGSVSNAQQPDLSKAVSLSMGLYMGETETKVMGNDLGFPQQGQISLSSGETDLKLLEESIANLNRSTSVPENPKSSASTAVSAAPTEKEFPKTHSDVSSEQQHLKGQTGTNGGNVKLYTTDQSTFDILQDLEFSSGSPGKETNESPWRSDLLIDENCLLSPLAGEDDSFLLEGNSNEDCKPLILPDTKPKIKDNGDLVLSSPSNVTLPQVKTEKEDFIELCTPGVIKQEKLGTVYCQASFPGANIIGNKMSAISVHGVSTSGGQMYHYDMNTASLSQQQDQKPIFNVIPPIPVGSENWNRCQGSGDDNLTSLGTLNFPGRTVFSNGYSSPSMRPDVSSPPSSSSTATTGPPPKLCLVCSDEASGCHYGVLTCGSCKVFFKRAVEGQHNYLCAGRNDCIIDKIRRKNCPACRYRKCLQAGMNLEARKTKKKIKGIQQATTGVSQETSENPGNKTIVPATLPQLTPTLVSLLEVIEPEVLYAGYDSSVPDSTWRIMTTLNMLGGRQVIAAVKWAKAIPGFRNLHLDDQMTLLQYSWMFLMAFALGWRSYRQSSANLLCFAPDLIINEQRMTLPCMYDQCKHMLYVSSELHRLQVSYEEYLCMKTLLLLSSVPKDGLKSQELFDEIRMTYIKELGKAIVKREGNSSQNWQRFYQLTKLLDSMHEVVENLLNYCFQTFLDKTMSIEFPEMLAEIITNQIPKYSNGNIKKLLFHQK
Sequence of Hepatocyte nuclear factor 4-alpha (Homo sapiens) (P41235 whole entry, looked up, the tested form may be a part): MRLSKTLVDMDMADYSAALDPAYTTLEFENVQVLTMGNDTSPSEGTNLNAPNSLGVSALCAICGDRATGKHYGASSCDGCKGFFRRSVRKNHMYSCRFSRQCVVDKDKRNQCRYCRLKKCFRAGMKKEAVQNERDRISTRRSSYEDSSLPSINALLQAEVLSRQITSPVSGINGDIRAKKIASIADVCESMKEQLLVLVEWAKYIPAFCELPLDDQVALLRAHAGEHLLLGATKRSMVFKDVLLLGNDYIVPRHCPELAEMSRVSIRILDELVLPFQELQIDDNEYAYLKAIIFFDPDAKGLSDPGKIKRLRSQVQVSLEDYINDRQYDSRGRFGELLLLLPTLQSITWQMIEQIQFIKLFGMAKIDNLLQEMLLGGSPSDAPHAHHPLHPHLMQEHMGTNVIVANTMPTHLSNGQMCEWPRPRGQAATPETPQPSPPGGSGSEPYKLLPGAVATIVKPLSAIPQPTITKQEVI
Sequence of Cellular tumor antigen p53 (Homo sapiens) (P04637 whole entry, looked up): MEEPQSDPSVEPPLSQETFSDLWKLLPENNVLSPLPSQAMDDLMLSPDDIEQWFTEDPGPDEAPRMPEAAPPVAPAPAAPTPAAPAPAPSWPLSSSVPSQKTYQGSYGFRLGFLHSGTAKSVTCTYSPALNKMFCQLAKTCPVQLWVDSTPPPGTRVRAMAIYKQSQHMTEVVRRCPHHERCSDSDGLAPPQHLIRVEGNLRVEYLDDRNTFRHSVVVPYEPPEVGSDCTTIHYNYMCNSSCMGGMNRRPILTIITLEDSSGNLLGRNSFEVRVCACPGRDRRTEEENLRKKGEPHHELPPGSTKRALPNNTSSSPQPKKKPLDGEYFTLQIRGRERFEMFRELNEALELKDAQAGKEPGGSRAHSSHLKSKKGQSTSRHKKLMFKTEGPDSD
Sequence of Bile acid receptor (Homo sapiens) (Q96RI1 whole entry, looked up, the tested form may be a part): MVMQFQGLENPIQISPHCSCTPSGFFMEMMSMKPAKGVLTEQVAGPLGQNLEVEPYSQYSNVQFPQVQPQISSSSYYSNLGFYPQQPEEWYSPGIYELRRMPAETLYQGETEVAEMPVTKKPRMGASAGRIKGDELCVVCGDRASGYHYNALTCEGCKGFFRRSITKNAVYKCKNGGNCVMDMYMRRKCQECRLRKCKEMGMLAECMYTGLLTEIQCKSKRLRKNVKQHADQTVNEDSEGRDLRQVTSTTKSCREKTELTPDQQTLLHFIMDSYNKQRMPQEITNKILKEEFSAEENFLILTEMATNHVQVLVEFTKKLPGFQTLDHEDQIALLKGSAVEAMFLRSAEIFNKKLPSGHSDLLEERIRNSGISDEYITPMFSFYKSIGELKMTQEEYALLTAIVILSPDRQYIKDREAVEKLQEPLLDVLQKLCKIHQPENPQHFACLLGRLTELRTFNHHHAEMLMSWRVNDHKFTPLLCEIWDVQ

N#CSCSC#N
active: [16] 5.49 µM | [17] 5.93 µM
inactive: [1] | [2] | [3] | [4] | [5] | [6] | [7] | [8] | [9] | [10] | [11] | [12] | [13] | [14] | [15]

CN1COCN(Cc2cnc(Cl)s2)C1=N[N+](=O)[O-]
inactive: [2] | [18] | [3] | [4] | [5] | [6] | [7] | [9] | [10] | [11] | [12] | [13] | [14] | [15] | [16] | [17]

CNC(=O)ON=C(SC)C(=O)N(C)C
inactive: [1] | [4] | [5] | [10] | [11] | [12] | [13] | [19] | [16] | [17]
active: [14] 24.9 µM | [15] 18.9 µM

CCC(=O)Nc1ccc(Cl)c(Cl)c1
active: [11] 10.5 µM | [14] 30.7 µM
inactive: [20] | [4] | [5] | [6] | [7] | [8] | [9] | [10] | [12] | [15] | [19] | [16] | [17]

CCCCSP(=O)(SCCCC)SCCCC
inactive: [2] | [18] | [4] | [7] | [8] | [10] | [11] | [16]
active: [9] 83.3 µM | [12] 83.2 µM | [14] 18.3 µM | [15] 11.8 µM | [17] 28.7 µM

C#CCC1=C(C)C(OC(=O)C2C(C=C(C)C)C2(C)C)CC1=O (configuration not stated)
inactive: [1] | [18] | [4] | [5] | [6] | [7] | [8] | [10] | [16] | [17]
active: [11] 80 µM | [12] 68.1 µM | [14] 13.2 µM | [15] 44.5 µM

Cc1nn(-c2cc(NS(C)(=O)=O)c(Cl)cc2Cl)c(=O)n1C(F)F
inactive: [1] | [4] | [5] | [10] | [11] | [12] | [14] | [15] | [16] | [17]

CCC(=NOC/C=C/Cl)C1=C(O)CC(C2CCOCC2)CC1=O (configuration not stated)
inactive: [1] | [2] | [4] | [5] | [7] | [9] | [10] | [11] | [12] | [13] | [14] | [15] | [19] | [16] | [17]

COP(=O)(OC)C(O)C(Cl)(Cl)Cl (configuration not stated)
active: [4] 92.4 µM | [14] 29.9 µM | [15] 50 µM
inactive: [1] | [2] | [18] | [5] | [7] | [9] | [10] | [11] | [12] | [13] | [16] | [17]
